Data published in PubChem BioAssay (NCATS).
Inconclusive results are not listed. Active and inactive are the calls of the source. Calls come from the whole dose curve; as a rule, active = well fitted curve in the direction sought with a large enough effect; inconclusive = small, poorly fitted or top-dose-only effect, or another doubt; inactive = no such curve, though single readings can be large; an effect the other way counts as inactive or inconclusive.

Key:
[1] = Cellular Toxicity (caspase-3) N2a (AID 665); conditions: N2a cells, luminescence, normalized: DMSO 0%, 10 µM staurosporine 100%; at 92.2 µM (top of the series);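 note: compound exposure lasted 16 h at 37 °C before readout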
How it was run: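 Concentration-response qHTS: compound-induced caspase-3/7 luminescence in N2a cells (16 h, 37 °C), relative to DMSO and 10 uM staurosporine controls; AC50 obtained using the standard Hill equation.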

[2] = Cellular Toxicity (caspase-3) NIH 3T3 (AID 666);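 note: caspase signal read after 16 h compound exposure; 0% = DMSO basal and 100% = 100 µM tamoxifen stimulation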
How it was run: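 Activity: caspase-3/7 induction, NIH 3T3 cells, 16 hr treatment at 37°C, luminescent Caspase-Glo detection; AC50 via Hill equation.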

[3] = Cellular Toxicity (caspase-3) Renal Proximal Tubule (AID 667); conditions: renal proximal tubule cells; at 91.7 µM (top of the series), primary cells freshly taken from rat, solvent-only wells 0%, staurosporine 100% unless noted;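 note: cells exposed to compound for 16 hours at 37 °C before detection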
How it was run: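 AC50 derived by standard Hill fit of concentration-response data, normalized between DMSO basal and 10 uM staurosporine as 100% stimulation. Cells: primary rat kidney proximal tubule, 16 h treatment at 37 °C.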

[4] = biological target: Cytochrome P450 3A4 (Homo sapiens) (UniProt P08684); test: qHTS Assay for Inhibitors and Substrates of Cytochrome P450 3A4 (AID 884); note: % is set by controls: 0 for no effect and ±100 for the full control effect; nearly all actives have a fitted effect of over 50% in size
Chain of Cytochrome P450 3A4 (Homo sapiens) (P08684 whole entry, looked up): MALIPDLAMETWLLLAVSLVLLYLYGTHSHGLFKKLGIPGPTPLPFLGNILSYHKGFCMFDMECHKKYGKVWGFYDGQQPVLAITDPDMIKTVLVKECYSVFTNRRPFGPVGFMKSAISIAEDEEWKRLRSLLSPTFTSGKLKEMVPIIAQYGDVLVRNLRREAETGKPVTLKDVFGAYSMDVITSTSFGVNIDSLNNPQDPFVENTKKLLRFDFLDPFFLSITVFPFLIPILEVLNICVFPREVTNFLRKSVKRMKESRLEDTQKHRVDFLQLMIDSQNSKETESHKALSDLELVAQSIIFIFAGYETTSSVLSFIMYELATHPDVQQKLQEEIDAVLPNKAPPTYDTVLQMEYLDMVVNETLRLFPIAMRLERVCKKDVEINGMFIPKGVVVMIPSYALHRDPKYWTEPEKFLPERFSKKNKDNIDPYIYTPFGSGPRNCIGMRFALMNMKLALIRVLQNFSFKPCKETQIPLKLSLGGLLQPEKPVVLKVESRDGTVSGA
How it was run: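 Luminescent readout of luciferin produced by CYP3A4 (20 nM) dealkylation of Luciferin-PPXE, 25 uM (its KM). NADPH-driven reaction ran 60 min at RT after 10 min compound preincubation; data scaled to 57 uM ketoconazole as 100% inhibition.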

[5] = Cell Viability - LYMP2-001 (AID 921);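 note: 0% = DMSO only and full inhibition = tetraoctylammonium bromide control wells; nearly all actives have a fitted effect of over 70% in size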
How it was run: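 Steps: seed 2500 lymphoblastoid cells/well; 5 hr, 37 C; add compound; 24 hr, 37 C; CellTiter-Glo reagent, 30 min room temperature; read luminescence. Concentration-response modeled by Hill equation for AC50.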

[6] = MultiTox-Fluor Cytotoxicity Assay - LYMP1-001 - Dead Cells (AID 946);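 note: 0% = DMSO and 100% = tetraoctylammonium bromide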
How it was run: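 LYMP1-001 lymphoblastoid cells (2500/well) treated 16 h at 37 C. Dead-cell protease cleavage of bis-AAF-R110 read at Ex/Em 485/520. Normalized to DMSO and 15 uM tetraoctylammonium bromide; AC50 from Hill fits.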

[7] = MultiTox-Fluor Cytotoxicity Assay - LYMP1-001 - Live Cells (AID 947);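 note: 0% = DMSO only and full inhibition = tetraoctylammonium bromide control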
[8] = Cell Viability - LYMP1-002 - Assay at 16 hr (AID 948);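 note: 0% = DMSO alone and full effect = 92 µM tetraoctylammonium bromide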
How it was run: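 Seed 2500 LYMP1-002 cells per well in complete medium and hold 5 hr at 37 C. Add compound across a concentration series and incubate 16 hr at 37 C. Add CellTiter-Glo, wait 30 min at room temperature, read luminescence.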

[9] = MultiTox-Fluor Cytotoxicity Assay - LYMP1-002 - Live Cells (AID 955);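 note: cells exposed to compound for 16 hours; % is set by controls: 0 for no effect and ±100 for the full control effect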
How it was run: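 In this qHTS viability format, lymphoblastoid cells (LYMP1-002, human) received compound for 16 hr at 37 C. Fluorogenic GF-AFC cleavage by viable cells was detected at 405/510 nm after 1 h at room temperature.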

[10] = MultiTox-Fluor Cytotoxicity Assay - LYMP1-002 - Dead Cells (AID 960);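 note: 0% = DMSO and 100% = tetraoctylammonium bromide; nearly all actives have a fitted effect of over 60% in size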
How it was run: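 Concentration-dependent increases in membrane-leaked protease activity are quantified in LYMP1-002 cells after 16 hr treatment; values are normalized against DMSO and tetraoctylammonium bromide (15 uM) controls and AC50 derived by Hill modeling.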

[11] = MultiTox-Fluor Cytotoxicity Assay - LYMP1-003 - Live Cells (AID 962);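 note: cells exposed to compound for 16 hours at 37 °C; 0% = DMSO only and full loss = 92 µM tetraoctylammonium bromide; cytotoxic hits lower the live-cell protease signal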
How it was run: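 Human lymphoblastoid line LYMP1-003 in complete culture medium, treated 16 hr with titrated compounds. Viable cells quantified via cell-permeant GF-AFC substrate fluorescence; AC50 derived by Hill fitting.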

[12] = Cell Viability - LYMP1-003 - Assay at 24 hr (AID 963);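 note: plate controls were DMSO only for no effect and tetraoctylammonium bromide positive control for full effect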
How it was run: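 The lymphoblastoid line was treated with titrated compounds for 24 hours, and viable cell number estimated from luciferase-based ATP luminescence.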

[13] = Cell Viability - LYMP1-003 - Assay at 40 hr (AID 964); note: % is set by controls: 0 for no effect and ±100 for the full control effect; nearly all actives have a fitted effect of over 60% in size
How it was run: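 Acute toxicity is scored as a concentration-dependent loss of intracellular ATP in LYMP1-003 cells (2500/well, complete medium) after 40 hr at 37 C, measured by CellTiter-Glo luminescence; AC50 values derive from standard Hill modelling.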

[14] = Cell Viability - LYMP2-003 (AID 965);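 note: cells exposed to compounds for 24 h before reading; 0% = DMSO only and full effect = 92 µM tetraoctylammonium bromide; nearly all actives have a fitted effect of over 50% in size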
How it was run: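 Seed 2500 lymphoblastoid cells/well; incubate 5 hr, 37 C; add compounds; incubate 24 hr, 37 C; add CellTiter-Glo, 30 min RT; read luminescence. AC50 from Hill fit.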

[15] = Cell Viability - LYMP2-004 (AID 966);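 note: plate controls were DMSO only for no effect and tetraoctylammonium bromide control for full effect; nearly all actives have a fitted effect of over 65% in size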
How it was run: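 Viable-cell number estimated from ATP luminescence (CellTiter-Glo) in 2500 human lymphoblastoid cells/well after 24 hr at 37 C with compound. AC50 fitted to the standard Hill equation.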

[16] = Cell Viability - LYMP2-009 (AID 968);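 note: 0% = DMSO alone and the full-kill end = tetraoctylammonium bromide at 92 µM; nearly all actives have a fitted effect of over 55% in size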
[17] = Cell Viability - LYMP2-011 (AID 969);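 note: 0% = DMSO only and full inhibition = 92 µM tetraoctylammonium bromide; nearly all actives have a fitted effect of over 60% in size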
How it was run: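 Cells seeded at 2500 per well rest 5 hr before compound addition, then incubate 24 hr at 37 C. CellTiter-Glo reagent is added for 30 min at room temperature before luminescence detection.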

[18] = Cell Viability - LYMP2-013 (AID 970);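 note: 0% = DMSO only and full inhibition = tetraoctylammonium bromide control; nearly all actives have a fitted effect of over 55% in size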
How it was run: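 In complete culture medium, human lymphoblastoid cells were dosed for 24 hr at 37 C, with tetraoctylammonium bromide (6.4pM to 92 uM) as positive control. Viability reflects luciferase-based ATP signal; AC50 derived from concentration-response curves.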

[19] = Cell Viability - LYMP2-017 (AID 972);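 note: cells exposed to compound for 24 hours at 37 °C; % is set by controls: 0 for no effect and ±100 for the full control effect; nearly all actives have a fitted effect of over 55% in size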
How it was run: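 In this qHTS format, lymphoblastoid cells in complete medium receive test compound for a day at 37 C before ATP content is quantified by luciferase luminescence. Reported AC50 figures come from standard Hill-equation curve fitting.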

[20] = Cell Viability - LYMP2-019 (AID 973);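 note: 0% = DMSO alone and full effect = 92 µM tetraoctylammonium bromide; nearly all actives have a fitted effect of over 55% in size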
How it was run: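 AC50 values come from Hill-equation modelling of qHTS concentration-response curves, where viability is measured as luciferase-based ATP luminescence in the lymphoblastoid line after 24 hr compound exposure in complete culture medium.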

[21] = Cell Viability - LYMP2-021 (AID 974)
How it was run: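 In qHTS format, compounds are tested against 2500 lymphoblastoid cells per well for 24 h; viable cell number is inferred from ATP-driven luciferase light, and Hill-equation fitting yields AC50 values.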

[22] = Cell Viability - LYMP2-025 (AID 976);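 note: plate controls were DMSO only for no effect and tetraoctylammonium bromide control for full effect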
How it was run: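 Luminescent ATP readout after 24 hr treatment of a human lymphoblastoid line (LYMP2-025, 2500 cells/well, 37 C). Reagent developed 30 min at room temperature; AC50 fitted with the Hill equation.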

[23] = Cell Viability - LYMP2-002 (AID 977);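 note: compound exposure lasted 24 h at 37 °C; plate controls were DMSO only for no effect and 92 µM tetraoctylammonium bromide for full effect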
How it was run: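 Human lymphoblastoid cells, 2500/well, complete medium; 5 h 37 C settle; compound 24 h 37 C; CellTiter-Glo, 30 min RT; luminescence. Decrease in ATP = cytotoxicity; AC50 via Hill equation.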

Clc1cc(Cl)c(-c2cc(Cl)c(Cl)cc2Cl)cc1Cl
inactive: caspase-3 activation [1] -0.702% | outcome [2] | caspase-3 activation [3] -3.51% [at 91.7 µM] | Potency [4] | Potency [5] | Potency [6] | Potency [7] | Potency [8] | outcome [9] | Potency [10] | Potency [11] | Potency [12] | Potency [13] | Potency [14] | Potency [15] | Potency [16] | Potency [17] | Potency [18] | Potency [19] | Potency [20] | Potency [21] | Potency [22] | Potency [23]
